SMILES strings stand for the structures. “And” between values parts separate entries of the source, which are not always exact repeats. Identical values can stand only once. Unmarked numbers belong to inactive results. Records with an inconclusive call do not appear. The source made the active and inactive calls. Unless noted, calls follow the shape of the dose curve; as a rule, active = well fitted curve in the direction sought with a large enough effect; inconclusive = small, poorly fitted or top-dose-only effect, or another doubt; inactive = no such curve, though single readings can be large; an effect the other way counts as inactive or inconclusive.

In one test the test system is CASKI. Briefly: Primary qHTS to identify gynecologic anti-cancer compounds using libraries of approved drugs and bioactive compounds (AID 1345084). Also: nearly all actives have a fitted effect of over 55% in size. Also: potency is read from the fitted curve at half-maximal effect. The following applies: Gynecologic cancer cell panel viability, ATPlite luminescence, 48 h; series mostly up to 57.5 µM. The essentials: (§1)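 Cells, 1,000 per well, were allowed to settle for 16 h at 37 C before compound addition. Five concentrations were tested for 48 h, and viability was read by ATPlite luminescence after 15 min at room temperature.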

The next test relates to Es-2. The description is as above. The following applies: Gynecologic cancer cell panel viability, ATPlite luminescence, 48 h; series mostly up to 57.5 µM. The method, boiled down:
as §1

The test system of the next test is HeLa. The test is described as above. The following applies: Gynecologic cancer cell panel viability, ATPlite luminescence, 48 h; series mostly up to 57.5 µM. The method, boiled down: as §1
(In ATP-based viability assays light output follows the ATP content of the culture.)

A further test deals with Hek293T. The test is described as above. The following applies: Gynecologic cancer cell panel viability, ATPlite luminescence, 48 h, control line for the selectivity index; series mostly up to 57.5 µM. The essentials: as §1
The next test has as its system JEG-3. The description is as above. The following applies: Gynecologic cancer cell panel viability, ATPlite luminescence, 48 h; series mostly up to 57.5 µM. The essentials: as §1
The test system of the next test is OV90. Described as above. The following applies: Gynecologic cancer cell panel viability, ATPlite luminescence, 48 h; series mostly up to 57.5 µM. The essentials: as §1
Another test concerns PA-1. Described as above. The following applies: Gynecologic cancer cell panel viability, ATPlite luminescence, 48 h; series mostly up to 57.5 µM. The method, boiled down: as §1
In a further test the test system is SKOV3. Described as above. The following applies: Gynecologic cancer cell panel viability, ATPlite luminescence, 48 h; series mostly up to 57.5 µM. The essentials: as §1
A further test concerns Tov-21-G. The description is as above. The following applies: Gynecologic cancer cell panel viability, ATPlite luminescence, 48 h; series mostly up to 57.5 µM. The method, boiled down:
as §1

In a further test the test system is Tov112D. The description is as above. The following applies: Gynecologic cancer cell panel viability, ATPlite luminescence, 48 h; series mostly up to 57.5 µM. The essentials: as §1
A short description of test [1]: Drug repurposing screens with cells derived from glioblastoma tumor samples (AID 1345199). Also: nearly all actives have a fitted effect of over 40% in size. Also: potency is read from the fitted curve at half-maximal effect. As to activity, negative = cell killing: % is scaled to controls: 0 for no effect and ±100 for the full control effect. The following applies: GBM patient neurospheres viability, ATP luminescence, 48 h. The method, boiled down:
(§2)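 Primary testing used CD133+ neurospheres from four GBM patients, seven concentrations, 48 h exposure and ATP-based viability; confirmation added three slower-growing patient lines.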

The test system of the next test is astro. The description is as above. The following applies: viability, ATP luminescence, 48 h; series mostly up to 45.9 µM. The method, boiled down:
as §2

Test [2] deals with Nuclear receptor subfamily 1 group I member 2 (Rattus norvegicus) (UniProt Q9R1A7). Briefly: qHTS assay for small molecule activators of the rat pregnane X receptor (rPXR) signaling pathway (AID 651751; call rule not given here; also: 0% is about no effect). The following applies: rPXR reporter cells, luciferase (One-Glo), 24 h.
Nuclear receptor subfamily 1 group I member 2 (Rattus norvegicus), sequence (Q9R1A7 whole entry, looked up): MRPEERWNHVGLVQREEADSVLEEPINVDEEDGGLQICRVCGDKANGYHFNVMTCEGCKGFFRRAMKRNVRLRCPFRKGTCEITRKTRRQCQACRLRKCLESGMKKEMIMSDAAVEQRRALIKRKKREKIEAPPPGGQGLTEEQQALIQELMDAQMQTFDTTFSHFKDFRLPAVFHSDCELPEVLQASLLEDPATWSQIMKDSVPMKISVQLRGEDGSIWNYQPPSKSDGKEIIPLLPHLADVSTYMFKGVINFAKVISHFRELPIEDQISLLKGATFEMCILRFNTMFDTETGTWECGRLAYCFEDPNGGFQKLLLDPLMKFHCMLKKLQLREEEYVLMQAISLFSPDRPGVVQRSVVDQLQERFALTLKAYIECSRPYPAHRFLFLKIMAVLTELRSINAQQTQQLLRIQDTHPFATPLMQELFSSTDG
Test [3] in a line: qHTS assay for small molecule activators of the human pregnane X receptor (PXR) signaling pathway (AID 720659; call rule not given here; also: 0% is about no effect). A general note: Quantitative high-throughput screening tests each substance at several concentrations.
The mark [4] stands for this setting: at 45.9 µM (top of the series), tumour line B.
Where [5] appears, read: at 45.9 µM (top of the series), tumour line D.
Where [6] appears, read: at 46.1 µM (top of the series), tumour line C.
The mark [7] stands for this setting: at 46 µM (top of the series), tumour line A.
Where [8] appears, read: at 20 µM (top of the series), tumour line C.
Where [9] appears, read: at 21.2 µM (top of the series), tumour line B.
[10] abbreviates: at 21.2 µM (top of the series), tumour line D.
Setting [11] is: at 21.3 µM (top of the series), tumour line A.

Take `Clc1ccc2c(c1)C(N1CCNCC1)=Nc1ccccc1O2`: the Potency entry with CASKI, with Es-2, in the test on HeLa, with Hek293T, with JEG-3 and in the test on OV90 was “inactive” in each case. The Potency entry in the test with PA-1, in the test on SKOV3, in the test on Tov-21-G and in the test with Tov112D was “inactive” in each case. In addition, the activity, negative = cell killing in test [1] (setting [4]) is -27.8%; in test [1] (setting [5]) it was -2.29%; in test [1] (setting [6]), -0.706%. Also, the Potency in test [1] (tumour line A) is 14.1 µM (active).
For `NC(=O)OCC(COC(N)=O)c1ccccc1`, the Potency entry in the test with CASKI, with Es-2, in the test with HeLa, in the test on Hek293T, in the test on JEG-3 and with OV90 was “inactive” in each case. The Potency result in the test with PA-1, in the test on SKOV3, in the test with Tov-21-G, in the test with Tov112D and in the test on astro was “inactive” each time. The activity, negative = cell killing in test [1] (setting [4]) is 2.73%; in [1] (setting [5]) it was -0.95%; in test [1] (setting [7]), -11.1%; in test [1] (setting [6]) it was 48.2%.
As to `Cn1ccc2cc3c(cc21)CCN3C(=O)Nc1cccnc1`, the Potency result with CASKI, with Es-2, with HeLa, with Hek293T, in the test with JEG-3 and in the test on OV90 was “inactive” each time. Further, the Potency result in the test with PA-1, in the test with SKOV3, with Tov-21-G and with Tov112D was “inactive” throughout.
As to `CC12CC3CC(C)(C1)CC(N)(C3)C2`, the Potency entry with CASKI, with Es-2, in the test with HeLa, in the test on Hek293T, in the test on JEG-3 and with OV90 was “inactive” each time. Also, the Potency result in the test with PA-1, in the test on SKOV3, with Tov-21-G, in the test with Tov112D and in the test with astro was “inactive” throughout. The activity, negative = cell killing in [1] (setting [4]) is 2.01%; in [1] (setting [5]), -1.27%; in [1] (setting [7]) it was 0.163%; in test [1] (setting [6]), 0.449%.
In the case of `O=C(c1ccc(F)cc1)C1CCN(CCn2c(=O)[nH]c3ccccc3c2=O)CC1`, the Potency entry in the test with CASKI, in the test on Es-2, in the test on HeLa, in the test with Hek293T, with JEG-3 and in the test on OV90 was “inactive” in each case. For the same compound, the Potency result in the test with PA-1, in the test on SKOV3, in the test with Tov-21-G and in the test on Tov112D was “inactive” in each case. Besides, the activity, negative = cell killing in [1] (setting [5]) was -39.8%; in test [1] (setting [6]) it was 7.2%. For the same compound, in test [1] (tumour line A), the Potency was 3.98 µM (active).
As for `NS(=O)(=O)c1cc2c(cc1Cl)NCNS2(=O)=O`, the Potency result in the test with CASKI, in the test with Es-2, in the test with HeLa, in the test on Hek293T, in the test on JEG-3 and in the test on OV90 was “inactive” in each case. Further, the Potency entry with PA-1, with SKOV3, with Tov-21-G, in the test with Tov112D and in the test on astro was “inactive” throughout. The activity, negative = cell killing was -16.5% in test [1] (setting [4]), -0.301% in [1] (setting [5]), -4.73% in test [1] (setting [7]) and -21.1% in test [1] (setting [6]). Also, in test [2], the max response was -0.0581% and 1.2%. Besides, in test [3], the result was inactive.
With `NCCCCCC(=O)O`, the Potency result with CASKI, in the test with Es-2, in the test with HeLa, in the test with Hek293T, with JEG-3 and in the test with OV90 was “inactive” throughout. Also, the Potency result with PA-1, in the test with SKOV3, in the test on Tov-21-G, in the test with Tov112D and in the test with astro was “inactive” in each case. Also, the activity, negative = cell killing in test [1] (setting [8]) was 16.3%; in test [1] (setting [9]), -4.6%; in test [1] (setting [10]) it was -5.09%; in test [1] (setting [11]), -27.1%.
With `NC(=O)NO`, the Potency entry in the test on CASKI, with Es-2, in the test with HeLa, with Hek293T, in the test with JEG-3 and with OV90 was “inactive” in each case. Further, the Potency entry in the test on PA-1, in the test with SKOV3, with Tov-21-G, in the test on Tov112D and in the test on astro was “inactive” each time. Also, the activity, negative = cell killing in test [1] (setting [4]) was -13.8%; in [1] (setting [5]), -5.79%; in test [1] (setting [7]), -19.1%; in test [1] (setting [6]), -11.2%.
Turning to `CS(=O)(=O)Nc1ccc([N+](=O)[O-])cc1Oc1ccccc1`, the Potency result in the test on CASKI, with Es-2, in the test with HeLa, in the test with Hek293T, in the test with JEG-3 and with OV90 was “inactive” in each case. Besides, the Potency entry in the test on PA-1, in the test on SKOV3, in the test on Tov-21-G, with Tov112D and in the test with astro was “inactive” each time. Besides, the activity, negative = cell killing in test [1] (setting [8]) was 19.5%; in test [1] (setting [9]), -19.6%; in [1] (setting [10]), -29.6%; in test [1] (setting [11]), -28.2%.
As to `CN(CCOc1ccc(NS(C)(=O)=O)cc1)CCc1ccc(NS(C)(=O)=O)cc1`, the Potency result in the test on CASKI, in the test on Es-2, in the test on HeLa, in the test on Hek293T, in the test on JEG-3 and in the test on OV90 was “inactive” throughout. The Potency entry in the test with PA-1, with SKOV3, with Tov-21-G, with Tov112D and in the test with astro was “inactive” each time. The figures for the activity, negative = cell killing in test [1] (setting [4]), in [1] (setting [5]) and in test [1] (setting [6]) were -5.75%, -4.11% and 4.34%, respectively.
Take `NCCc1cnc[nH]1`: the Potency result in the test on CASKI, in the test on Es-2, in the test with HeLa, with Hek293T, in the test with JEG-3 and in the test on OV90 was “inactive” each time. Moreover, the Potency entry with PA-1, with SKOV3, in the test on Tov-21-G, in the test on Tov112D and in the test on astro was “inactive” throughout. Moreover, the activity, negative = cell killing is 27.7% in test [1] (setting [4]), 2.11% in test [1] (setting [5]) and 0.797% in test [1] (setting [6]).
For `NC12CC3CC(CC(C3)C1)C2`, the Potency entry in the test with CASKI, with Es-2, in the test on HeLa, with Hek293T, in the test with JEG-3 and with OV90 was “inactive” throughout. In addition, the Potency entry with PA-1, in the test with SKOV3, in the test on Tov-21-G, with Tov112D and in the test with astro was “inactive” in each case. Further, the activity, negative = cell killing in test [1] (setting [4]) was -22.3%; in test [1] (setting [7]), 14.4%; in test [1] (setting [6]), 2.2%.
As for `CCOC(=O)C(C)(C)Oc1ccc(Cl)cc1`, the Potency result with CASKI, in the test with Es-2, in the test on HeLa, in the test with Hek293T, in the test on JEG-3 and in the test with OV90 was “inactive” throughout. The Potency entry in the test with PA-1, in the test with SKOV3, in the test with Tov-21-G, with Tov112D and in the test on astro was “inactive” in each case. Also, the figures for the activity, negative = cell killing in [1] (setting [4]), in test [1] (setting [5]) and in test [1] (setting [6]) were -9.66%, -5.13% and 5.62%, respectively. Also, the max response in test [2] was 2.24%. Besides, in test [3], the compound was classed as inactive.
Take `O=C(Nc1ccc([N+](=O)[O-])cc1Cl)c1cc(Cl)ccc1O`: the Potency in the test on CASKI was 6.31 µM (active); in the test with Es-2, 2.51 µM (active); in the test on HeLa, 1.26 µM (active); in the test on Hek293T, 1.78 µM (active); in the test on JEG-3 it was 2.82 µM (active); in the test with PA-1, 2 µM (active). Further, the Potency in the test with SKOV3 is 3.98 µM (active); in the test on Tov-21-G, 3.55 µM (active); in the test on Tov112D it was 2 µM (active); with astro, 0.282 µM (active). The Potency entry with OV90 was “inactive”. Further, the max response in [2] was -12.4%. In [3], the outcome was inactive.

The values are drawn from PubChem BioAssay (NCATS).
